Wnt bcat act = Wnt/beta-catenin pathway activation; Wnt/beta-catenin reporter cell assay, activator, plate reader; activation, % at 9.35 µM; actives 1.2% (n = 300,000); AID 743398; in the data active means activation above about 30%, passing the limit was not always enough; inconclusive means no clear call, values can overlap the other calls;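 further: 0% = neutral control wells and 100% = positive control wells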
MITF TRPM1 HTS = increases MITF-driven TRPM1 promoter luciferase signal. actives 0.75% (n = 300,000). activation, % at 12.5 µM. SK-MEL-5 TRPM1-promoter luciferase, 24 h; % of positive control, neutral wells = 0;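 active means mean activation of at least 80% with every replicate also reaching 80%; inconclusive means mean reaches 80% but some replicate falls short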;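 further: 0% = neutral control wells and 100% = parthenolide positive control wells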
FXN GAA850 act = frataxin GAA850 promoter activation | HEK293 lucGAA850 FXN promoter luciferase reporter, 24 h; percent of 10 µM SAHA response | activation, % at 6 µM | actives 0.56% (n = 360,000);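 active means activation above the average of all compounds screened plus 3 SD, cutoff fixed separately per campaign, cut at about 7.5% in these data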;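 further: 0% = DMSO wells and 100% = 10 µM SAHA wells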
esBAF inh = inhibitors of esBAF chromatin remodeling in mouse ES cells; Bmi1-luciferase knock-in reporter, 24 h; 100% = twice the neutral-well signal; reporter increase, % at 12.5 µM; actives 2% (n = 350,000); AID 602393; in the data active means activation above about 40%; inconclusive means no clear call, values can overlap the other calls;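 further: 0% = median of the plate's neutral control wells and 100% = double that signal; a rise in the Bmi1 reporter signal indicates esBAF inhibition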
Active calls of the source: *; ? = inconclusive; nt = no result shown. In the library only some 2.8% were active in any assay of this set; here they are far more common.

SMILES	Wnt bcat act	MITF TRPM1 HTS	FXN GAA850 act	esBAF inh
C[C@H](CO)N1C[C@H](C)[C@H](CN(C)Cc2ccc(Oc3ccccc3)cc2)Oc2ccc(NC(=O)Cn3cnnn3)cc2CC1=O	nt	nt	nt	0.8
CCOC(=O)c1cnc(SCC(C)C)nc1N	70.0*	109.1*	3.6	52.5*
N#CCCCC#Cc1ccc2c(c1)COc1c3ccccc3nn1-2	8.3	-8.2	-3.5	-69.8
CN(C)CCCNC(=O)[C@H]1[C@H](CO)[C@H]2Cn3c(ccc(C4=CCCC4)c3=O)[C@H]2N1CCC(F)(F)F	nt	nt	nt	4.7
Cc1ccc(S(=O)(=O)Nc2cccc3c2O[C@H](CN(C)C(=O)Nc2ccc4c(c2)OCO4)[C@@H](C)CN([C@H](C)CO)C3=O)cc1	nt	nt	nt	49.2*
Cc1cccc(/C(N)=N/OC(=O)c2cccs2)c1	58.1*	8.3	2.8	-38.6
CN(C(=O)c1ccco1)c1nnc(C23CC4CC(CC(C4)C2)C3)s1	22.5	nt	3.1	67.0*
CC(=O)Nc1ccc(C(=O)NCC(c2ccco2)N(C)C)cc1 (stereo unspecified)	0.9	-6.6	-1.1	nt
CC(C)COc1ccc(C(=O)Nc2ccccc2[N+](=O)[O-])cc1	79.6*	49.4	4.9	nt
COc1ccc(-c2nn(-c3ccccc3)cc2N)cc1	59.3*	50.4	2.3	nt
O=C(C[C@H]1C=C[C@@H](NC(=O)c2cccc(F)c2)[C@@H](CO)O1)NCc1ccc(Oc2ccccc2)cc1	nt	nt	nt	14.9
CC1=NN(c2ccc([N+](=O)[O-])cc2)C(=O)/C1=C\N(C)C	4.5	10.0	3.1	nt
COCc1nn2c(N)c(C#N)cnc2c1-c1ccccc1	-1.8	-7.8	1.5	0.0
CSc1ccccc1OCc1cc(C(=O)N(C)C(C)c2nc(C)cs2)no1 (stereo unspecified)	3.6	3.9	2.7	nt
COc1ccccc1C(=O)N(C)c1nnc(-c2ccccc2)s1	39.8*	63.4	4.4	49.2*
COCC(=O)Nc1ccc2c(c1)[C@@H]1C[C@@H](CC(=O)NCc3ccccc3)O[C@H](CO)[C@@H]1O2	nt	nt	nt	0.1
C=CCN(CC=C)CCOc1cc(C)ccc1[N+](=O)[O-]	0.2	0.8	1.7	nt
N#C/C(=N\Nc1ccc(Br)cc1)C(=N)N1CCOCC1	11.7	91.9*	2.6	56.1*
CCN(c1ccc(NC(=O)COC(=O)c2cc3ccccc3oc2=O)cc1)C(C)C	nt	-0.6	1.4	8.7
COc1ccc(NC(=O)N(C)C[C@@H]2Oc3ccc(NS(=O)(=O)c4cccs4)cc3C(=O)N([C@H](C)CO)C[C@H]2C)cc1	nt	nt	nt	-4.4
CCOc1ccc(CN(C(=O)c2ccccn2)c2ccc(OC)c(Cl)c2)cc1	3.2	21.1	3.4	45.7*
Cc1cc(C(=O)N/N=C/c2c(C)nn(-c3ccccc3)c2Cl)n[nH]1	6.3	nt	4.5	51.7*
O=C(C[C@H]1CC[C@H]2NC[C@@H](O)COC[C@@H]2O1)Nc1ccccc1	nt	nt	nt	0.0
COc1ccc(NC(=O)N(C)C[C@H]2OCCCC[C@@H](C)Oc3ccc(NC(=O)Nc4ccc(C(F)(F)F)cc4)cc3C(=O)N([C@@H](C)CO)C[C@@H]2C)cc1	nt	nt	nt	4.3
CCc1cc(C(=O)Nc2ccc(OC)nc2)sc1C	21.2	58.6	0.6	46.7*
SMILES	Wnt bcat act	MITF TRPM1 HTS	FXN GAA850 act	esBAF inh
Cc1ccc(NC(=O)CCc2c(C)nn(-c3ccc(N4CCOCC4)nn3)c2C)cc1F	5.9	59.8	1.6	52.6*
O=c1oc2ccc3ccccc3c2cc1-c1nc2ccccc2o1	nt	8.4	-0.9	-3.4
Cc1ccccc1CNC(=O)Cc1ccccc1[N+](=O)[O-]	25.4	29.7	6.5	41.6*
Cc1cc(NC(=O)c2cc(C3CC3)on2)no1	0.9	nt	3.2	48.6*
O=C(Nc1cccnc1Cl)c1noc2c1CCc1ccccc1-2	36.8*	69.8	5.6	nt
C[C@H]1CN([C@@H](C)CO)S(=O)(=O)c2ccc(C3=CCCCC3)cc2O[C@H]1CN(C)S(=O)(=O)c1ccc(F)cc1	nt	nt	nt	-2.8
C[C@@H]1CN([C@@H](C)CO)C(=O)c2cccc(NC(=O)Nc3ccc(F)cc3)c2O[C@@H]1CN(C)CC1CC1	nt	nt	nt	-1.6
CO[C@@H]1CN(C)C(=O)c2ccc(NC(=O)C3CC3)cc2OC[C@H](C)N(Cc2nccs2)C[C@H]1C	nt	nt	nt	-9.7
COc1ccc(NC(=O)N(C)C[C@@H]2Oc3ccc(NC(=O)Nc4cccc5ccccc45)cc3C(=O)N([C@H](C)CO)C[C@H]2C)cc1	nt	nt	nt	0.5
O/N=C/c1cn(-c2ccccc2)nc1-c1cccnc1	-0.2	7.8	-0.3	nt
COc1ccc(C(=O)NCCn2cc(SCC(=O)NCc3ccco3)c3ccccc32)cc1	nt	3.9	-0.6	51.7*
O=C(Nc1nc(-c2cccs2)cs1)C1=COCCO1	-6.6	62.5	3.6	nt
CCC(=O)N1C[C@H](C)[C@H](OC)CN(C)C(=O)c2cc(NC(=O)c3ccccc3)ccc2OC[C@@H]1C	nt	nt	nt	-1.9
CN1CCN(C(=O)[C@@H]2[C@@H](CO)[C@@H]3Cn4c(ccc(-c5cccnc5)c4=O)[C@@H]3N2CC2CC2)CC1	nt	nt	nt	0.5
N/C(CS(=O)(=O)c1ccccn1)=N\OC(=O)c1ccccc1Cl	54.0*	nt	5.0	nt
CCC1(C)Cc2nc3sc(C(=O)O)c(N)c3cc2CO1 (stereo unspecified)	nt	23.6	2.7	18.3
CO[C@@H]1CN(C)C(=O)c2ccc(NC(=O)C3CC3)cc2OC[C@@H](C)N(C(=O)c2ccccc2F)C[C@H]1C	nt	nt	nt	-0.2
COc1ccc(NC(=O)Nc2cccc3c2O[C@H](CN(C)C(=O)Nc2c(C)noc2C)[C@H](C)CN([C@H](C)CO)C3=O)cc1	nt	nt	nt	2.2
COc1ccc(OCC(=O)Nc2nc3ccccc3[nH]2)cc1	nt	54.9	1.5	48.9*
FC(F)(F)c1ccccc1Cc1c(-c2ccc(Cl)cc2)nc2ccc(Br)cn12	0.1	nt	nt	42.4*
COc1ccc(Nc2oc(-c3ccc(Cl)cc3)nc2C#N)cc1	13.5	31.0	-1.8	58.2*
O=C(Nc1cccc(Cl)c1)N[C@@H]1CC[C@@H](CCNC(=O)C2CC2)O[C@@H]1CO	nt	nt	nt	-6.7
CCCNC(=O)N(C)C[C@@H]1Oc2cc(C#C[C@H](C)O)ccc2S(=O)(=O)N([C@@H](C)CO)C[C@@H]1C	nt	nt	nt	-1.9
COc1ccc(-c2c(C)nn(-c3ccccc3)c2N)cc1	12.8	102.8*	2.8	63.5*
Cc1nc(-c2coc3cc(O)c(C)cc3c2=O)cs1	nt	-17.2	-3.8	nt
SMILES	Wnt bcat act	MITF TRPM1 HTS	FXN GAA850 act	esBAF inh
C[C@H]1CN([C@@H](C)CO)C(=O)c2cc(NC(=O)Cc3cn(C)c4ccccc34)ccc2O[C@H]1CN(C)C	nt	nt	nt	-3.8
C[C@@H]1CN([C@@H](C)CO)C(=O)Cc2cc(NS(C)(=O)=O)ccc2O[C@H]1CN(C)S(=O)(=O)c1ccc(Cl)cc1	nt	nt	nt	0.8
O=C(NC1CCCCC1)c1ccc2ccccc2c1	49.3*	nt	2.0	55.7*
Cc1ccc(Nc2nc(CSc3nnnn3C)cs2)cc1	29.6	74.9	5.1	61.3*
Cc1cccc(OCC(=O)Nc2ccc3c(c2)OCO3)c1C	9.7	nt	-1.8	12.4
CC(=O)n1nc(-c2ccco2)nc1SCc1ccccc1	nt	63.6	4.2	55.1*
C[C@H](CO)N1C[C@H](C)[C@@H](CN(C)S(=O)(=O)c2ccc(Cl)cc2)OCCCC[C@H](C)Oc2ccc(NC(=O)C3CCCCC3)cc2C1=O	nt	nt	nt	7.1
Cn1cccc1C(=O)C(=O)Nc1ccc(F)c(F)c1	-1.1	102.8*	4.2	45.6*
Cc1c(C(=O)Nc2nccs2)oc2ccccc12	79.6*	nt	4.5	69.9*
CC(C)OC(=O)Cc1nc2sc(-c3ccccc3)cc2c(=O)[nH]1	12.0	nt	1.8	49.1*
O=C(Nc1ncc([N+](=O)[O-])s1)c1cccc([N+](=O)[O-])c1	37.6*	-5.0	3.9	-58.0
O=C(O)c1ccccc1C=NNc1ccc([N+](=O)[O-])cn1	2.7	1.1	1.6	1.1
Cc1cc(Cl)ccc1OCC(=O)N1CCCCC1	nt	49.9	5.2	58.3*

From PubChem BioAssay
